# Source: PubChem (several laboratories)
# PP1 inh: PP1-alpha phosphatase inhibitors, primary screen, counter-screen for PP5 inhibitor project, biochemical, fluorescence, OMFP substrate, single point; Serine/threonine-protein phosphatase PP1-alpha catalytic subunit (Homo sapiens), P62136; purified PP1alpha; inhibition, % at 6.7 µM; hit rate 0.9% among 320,000;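 active = inhibition above the mean inhibition of all tested compounds plus 3 SD, computed separately for each screening campaign, cut at about 15% in these data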
# Beta apoptosis: inhibitors of cytokine-induced beta cell apoptosis, primary screen, luminescence | INS-1E cytokine-induced death, ATP luminescence, 48 h; percent of positive-control rescue, neutral wells zero | protection from apoptosis, % (concentration not given with the values) | hit rate 0.8% among 300,000 | AID 435005, 2010;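 active = Every replicate reaches about 75%, or at least half do and their mean reaches it too, limit read from the data; inconclusive = At least half of replicates reach the limit but their mean does not; inactive = Under half of replicates reach the limit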;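 also: 0% = cytokine-treated negative control wells and 100% = positive control rescue; higher means more ATP so stronger rescue from cytokine killing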
# CSC inhib: cancer stem cell viability inhibitors, primary screen, luminescence; cancer stem cell-like cells viability; inhibition, % at 7.5 µM; hit rate 1.1% among 300,000; AID 2717, 2010; in the data active = inhibition above about 75%; inconclusive = no clear call, values can overlap the other calls; tested in HMLE shEcad cells
# Mdm2-MdmX inh: inhibitors of human Mdm2-MdmX association, primary screen, cell-based, luminescence, split luciferase, SaOS-2, uHTS. Protein Mdm4 (Homo sapiens) + E3 ubiquitin-protein ligase Mdm2 (Homo sapiens), …. AID 485346, 2010. hit rate 3% among 330,000. SaOS-2 split-luciferase Mdm2/MdmX complementation. inhibition, % at 8 µM;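 active = inhibition of at least 50% at 8 µM in the primary screen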
# Calb FLC: C. albicans growth inhibition with fluconazole, primary screen, CaCi-2 strain, Alamar Blue fluorescence; C. albicans CaCi-2 (fluconazole-resistant clinical isolate) + fluconazole, 48 h; AID 1979, 2009; growth inhibition, % (concentration not given with the values); hit rate 0.57% among 300,000;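 active = growth inhibition above about 58% in most replicates, limit read from the data, passing the limit was not always enough; inconclusive = exactly half the replicates above a set limit; inactive = most replicates below a set limit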;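 also: all wells also contain fluconazole at 8 µg/ml as a sub-toxic cotreatment; 0% = median of DMSO wells and 100% = median of geldanamycin control wells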
# PP5 inh: PP5 phosphatase inhibitors, primary screen, biochemical, fluorescence. purified PP5c, OMFP substrate fluorescence. hit rate 0.18% among 320,000. AID 1987, 2009. inhibition, % at 6.7 µM. Serine/threonine-protein phosphatase 5 (Homo sapiens), P53041;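 active = inhibition above the campaign's mean inhibition across all tested compounds plus 3 SD, cut at about 9.5% in these data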;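 also: 0% = DMSO only and 100% = 100 µM cantharidin control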
# Target sequence (P53041 whole entry, looked up): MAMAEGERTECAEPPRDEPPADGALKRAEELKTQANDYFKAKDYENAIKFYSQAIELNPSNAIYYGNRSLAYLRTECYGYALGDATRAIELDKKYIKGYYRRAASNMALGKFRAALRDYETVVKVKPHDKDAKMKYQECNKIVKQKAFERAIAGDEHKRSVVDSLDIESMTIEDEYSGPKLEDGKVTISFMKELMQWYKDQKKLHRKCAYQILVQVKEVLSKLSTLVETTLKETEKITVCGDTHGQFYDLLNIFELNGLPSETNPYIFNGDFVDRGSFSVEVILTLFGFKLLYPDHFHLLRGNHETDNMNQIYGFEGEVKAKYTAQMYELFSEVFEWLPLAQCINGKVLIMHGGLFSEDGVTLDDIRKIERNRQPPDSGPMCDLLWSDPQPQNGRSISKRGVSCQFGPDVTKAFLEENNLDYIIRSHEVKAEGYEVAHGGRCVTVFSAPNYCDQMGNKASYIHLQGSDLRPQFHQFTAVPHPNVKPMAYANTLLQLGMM
# Mdm2-MdmX conf: Mdm2-MdmX complex disruptors, retested hits, confirmation, luminescence, single concentration; shares compounds with Mdm2-MdmX inh; Mdm2-MdmX binding, luminescent assay; inhibition, % at 8 µM; hit rate 55% among 10,000; in the data active = inhibition above about 40%
# FLuc counter: full-length luciferase signal inhibition, confirmation, counter-screen for Mdm2/MdmX interaction inhibitor project, cell-based, single concentration, SaOS-2. SaOS-2 full-length luciferase counterscreen, luminescence. inhibition, % at 8 µM. hit rate 77% among 6,200. AID 504607, 2011. shares compounds with Mdm2-MdmX inh;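 active = mean inhibition at 8 µM reaching about 37%, which flags the compound as non-specific, limit read from the data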;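 also: p53-null SaOS-2 cells with luciferase driven by a doxycycline-inducible promoter; compound on cells about two nights before reading with doxycycline added after day one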
# Numbers without * were called inactive; ? = inconclusive; . = not tested or not shown. In the library only some 4.9% were active in any assay of this set; here they are far more common.
SMILES,PP1 inh,Beta apoptosis,CSC inhib,Mdm2-MdmX inh,Calb FLC,PP5 inh,Mdm2-MdmX conf,FLuc counter
COc1ccc2nc(C)cc(SCC(=O)NNC(=O)COc3ccccc3)c2c1,-1.5,-8.4,-6.1,-11.5,-3.2,2.2,.,.
COCCNCC#CCOc1ccc(OC)cc1,-2.4,-8.3,-10.9,-3.0,-7.6,-1.2,.,.
CCc1nnc(NC(=O)c2nc(S(=O)(=O)Cc3ccccc3)ncc2Cl)s1,-0.8,-37.4,100.6*,100.4*,-8.1,0.1,48.9*,6.4
CCc1ccc(CN2CCC(n3nccc3NC(=O)c3ccccc3)CC2)o1,8.5,1.8,16.6,1.7,2.7,-1.0,.,.
O=S(=O)(c1cccs1)N1CCN(c2ccnc3cc(Cl)ccc23)CC1,7.7,.,.,57.4*,-5.4,0.9,22.7,.
Cn1c(SCC(=O)NCCc2ccccc2)nc2c([nH]c3ccccc32)c1=O,2.5,-2.6,-2.0,16.7,29.8,2.0,.,.
COCCN(Cc1nc2ccccc2c(=O)[nH]1)C(=O)COc1ccccc1-c1ccccc1,.,.,.,53.2*,.,.,43.2*,85.6*
CCCN1CCN(CCCNC(=O)c2ccc3c(Cl)c4c(nc3c2)CCCC4)CC1,0.7,12.0,11.7,70.0*,5.0,1.4,39.1,54.6*
CSCc1ccc(C(=O)Nc2ccc(C(N)=O)cc2)cc1,0.0,1.0,-3.7,-82.6,4.5,-1.2,.,.
N#Cc1c(N)nc2c(c1-c1ccccc1)CCCC2,2.1,-2.0,-18.3,16.5,20.2,1.2,.,.
O=Nc1c(-c2c(O)[nH]c3cc(Br)ccc23)[nH]c2ccccc12,11.2,10.1,103.4*,99.0*,52.6,1.2,31.3,.
O=C(O)c1cc(S(=O)(=O)O)cc(Nc2c3ccccc3nc3ccccc23)c1O,-0.5,-10.0,-7.6,4.4,7.5,0.7,.,.
COc1cccc(CNCc2ccc(OC)cc2OC)c1,1.6,.,6.3,5.0,-8.5,1.4,.,.
COc1cc(/C=C(\C#N)c2[nH]nc(N)c2C#N)cc(OC)c1O,0.3,12.0,16.9,64.6*,6.4,2.6,36.4,.
CSc1ncc(Cl)c(C(=O)Nc2nnc(SC/C=C/c3ccccc3)s2)n1,5.8,5.1,36.7,9.5,59.2,2.8,.,.
CC(C#N)Sc1ncnc2sc(-c3ccccc3)cc12 (stereo not drawn),2.9,-1.1,10.1,20.1,-8.6,4.6,.,.
CCN1C(=NCc2ccco2)N[C@@H](c2cccc(C(F)(F)F)c2)C(C(=O)OC)=C1C,.,-2.9,.,56.5*,.,.,25.2,.
Cc1oc2cc(Br)c(O)c(Br)c2c1-c1ccccc1,-1.2,0.9,2.7,.,5.5,1.0,.,.
COCCn1c(C)cc(C(=O)CN2C(=O)NC3(CCCCCC3)C2=O)c1C,-1.1,1.4,.,4.5,.,-1.6,.,.
O=C(CNC(=O)C(c1ccccc1)c1ccccc1)N/N=C/c1ccc(O)cc1O,1.0,43.8,132.5*,69.6*,0.1,0.4,77.4*,37.9*
CN1CCN(Cc2cc(Cl)c3cccnc3c2OC(=O)c2cccs2)CC1,5.2,50.5,17.0,29.5,2.4,1.8,.,.
COc1cc(Cl)cc(/C=C/c2ccc3cccc(O)c3n2)c1OC,2.8,25.2,45.9,49.4,-4.5,-0.7,.,.
Cc1nn(CC(=O)N2c3ccccc3NC(=O)C2(C)C)c(C)c1[N+](=O)[O-],3.1,.,-2.8,-0.2,-7.4,-0.3,.,.
O=C(NNC(=O)c1nc2ccccc2[nH]1)OCc1ccccc1,.,-11.5,3.7,-3.3,.,.,.,.
C[C@]12CCC(=O)C=C1CC[C@@H]1[C@@H]2CC[C@@]2(C)[C@H]1CC[C@@]21CCC(=O)O1,-2.2,2.3,-0.6,1.3,-6.8,-2.1,.,.
SMILES,PP1 inh,Beta apoptosis,CSC inhib,Mdm2-MdmX inh,Calb FLC,PP5 inh,Mdm2-MdmX conf,FLuc counter
O=C(NCCC1=CCCCC1)C1CCC(CNc2nc(=S)[nH]c3ccccc23)CC1 (stereo not drawn),2.1,44.4,4.1,33.4,-12.9,-1.7,.,.
Cc1ccc(C2=NN(C(=O)CCl)C(c3ccco3)C2)o1 (stereo not drawn),.,.,.,99.6*,8.2,.,99.2*,58.1*
O=C(COc1ccc(/C=N/NC(=O)c2cc3ccccc3o2)cc1Br)Nc1ccccc1,2.1,-4.0,99.2*,94.8*,1.6,0.6,-83.1,.
CC(C)(C)N(NC(=O)Nc1ccc(Cl)c(Cl)c1)C(=O)c1ccccc1,9.2,23.8,.,86.3*,4.4,-4.4,66.5*,42.6*
CC(=O)Oc1ccc(N2C(=O)c3cccc4c([N+](=O)[O-])ccc(c34)C2=O)cc1,-0.7,.,37.9,70.0*,-0.3,2.7,5.2,.
O=C(CN1CCN(C(=O)c2cccc(-n3cnnn3)c2)CC1)Nc1ccccc1Cl,-4.7,-10.1,4.3,-31.7,.,-2.2,.,.
O=C(O)Cc1cc(I)c(Oc2ccc(O)c(I)c2)c(I)c1,13.1,-3.1,47.1,52.9*,18.6,3.0,6.9,.
Cn1c(=O)cc(SCC(=O)NCCC2=CCCCC2)c2cc(Cl)ccc21,4.3,-10.9,.,2.0,38.2,4.7,.,.
O=[N+]([O-])c1cc2c(cc1/C=N/Nc1nc(Nc3ccccc3)nc(N3CCCCC3)n1)OCO2,1.9,10.0,4.0,63.6*,-2.8,2.1,42.5*,37.3*
COC(=O)c1c(NC(=O)c2ccc(N(C)S(=O)(=O)c3ccc(C)cc3)cc2)sc2c1CCCC2,-3.2,-0.4,14.7,8.4,-6.2,2.3,.,.
CC(=O)c1ccccc1-c1csc2ncnc(Sc3nnnn3C)c12,3.3,-34.7,24.4,32.2,.,-0.1,.,.
C=CC[C@H](CC(=O)N(CCO)Cc1ccccc1)C(=O)N[C@@H](C)COC(=O)[C@@H](CC=C)Cc1ccc(F)cc1,.,-15.2,0.2,-7.3,.,.,.,.
COC(=O)C1=C(C)N(Cc2ccccc2)C(=NCC(C)C)N[C@H]1c1cccc(F)c1,.,-13.6,.,78.8*,.,.,44.9*,45.4*
Cc1nn(-c2ccccc2)c(Cl)c1C1C(C#N)=C(N)Oc2n[nH]c(C)c21 (stereo not drawn),4.9,1.6,9.6,53.3*,7.0,0.6,23.4,.
COc1ccc(/C=C/C(=O)c2cc(F)ccc2OC(=O)c2ccccc2)cc1OC,2.2,2.9,46.7,68.4*,7.7,1.3,58.2*,97.6*
O=C(Cn1cnnn1)NCc1ccccc1,-4.3,-5.2,-10.3,13.7,-2.3,-0.3,.,.
